Measured values taken from PubChem BioAssay (NCATS).
Where “and” joins values, the source holds several entries; their conditions need not be identical. Equal entries are not always repeated. Results filed as inconclusive are left out. Entries that show only a call come without a potency. Values without a mark were called inactive. Calls of active or inactive are those of the source. The call rests on the fitted dose curve; in most records, active means well fitted curve in the direction sought with a large enough effect; inconclusive means small, poorly fitted or top-dose-only effect, or another doubt; inactive means no such curve, though single readings can be large; an effect the other way counts as inactive or inconclusive.

Columns and labels:
[1] = Quantitative highthroughput screen to assess conditional lethalithy of NOMO1 cells grown in RPMI1640 with untreated serum (RPMI+s) (AID 1963876); details: NOMO1 AML cells in RPMI+serum, CellTiter-Glo viability, 48 h; series mostly up to 45.8 µM; further: nearly all actives have a fitted effect of over 35% in size; further: potency means the concentration at half of the fitted maximal effect
In short: (§1)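 Each medium arm—HPLM with 10% dialyzed FBS, or RPMI1640 with 5 mM glucose and 10% untreated or dialyzed FBS—was screened against an 11-point, 3-fold compound titration for 48 h at 37 °C, with CellTiter-Glo luminescence as endpoint.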

[2] = Quantitative highthroughput screen to assess conditional lethalithy of NOMO1 cells grown in RPMI1640 with dialyzed fetal bovine serum (RPMI+ds) (AID 1963877); details: NOMO1 in RPMI+dialyzed FBS viability, ATP luminescence, 48 h; series mostly up to 45.8 µM; further: nearly all actives have a fitted effect of over 30% in size; further: potency means the concentration at half of the fitted maximal effect
In short: as §1

[3] = Quantitative highthroughput screen to assess conditional lethalithy of NOMO1 cells grown in Human Plasma-Like Medium with dialyzed fetal bovine serum (HPLM+ds) (AID 1963878); details: NOMO1 AML cells in HPLM+ds, CellTiter-Glo viability, 48 h; series mostly up to 45.8 µM; further: nearly all actives have a fitted effect of over 35% in size; further: potency means the concentration at half of the fitted maximal effect
In short: as §1

[4] = Quantitative highthroughput screen to assess conditional lethalithy of P12 Ichikawa cells grown in RPMI1640 with dialyzed fetal bovine serum (RPMI+ds) (AID 1963880); details: ATP luminescence, 48 h; Potency: P12-Ichikawa viability; series mostly up to 45.8 µM; further: nearly all actives have a fitted effect of over 35% in size; further: potency means the concentration at half of the fitted maximal effect
In short: as §1

[5] = Quantitative highthroughput screen to assess conditional lethalithy of P12 Ichikawa cells grown in RPMI1640 with untreated serum (RPMI+s) (AID 1963881); details: ATP luminescence, 48 h; Potency: viability; series mostly up to 45.8 µM; further: nearly all actives have a fitted effect of over 35% in size; further: potency means the concentration at half of the fitted maximal effect
In short: as §1

[6] = Quantitative highthroughput screen to assess conditional lethalithy of SEM cells grown in Human Plasma-Like Medium with dialyzed fetal bovine serum (HPLM+ds) (AID 1963882); details: SEM B-ALL cells in HPLM+ds, CellTiter-Glo viability, 48 h; series mostly up to 45.8 µM; further: nearly all actives have a fitted effect of over 35% in size; further: potency means the concentration at half of the fitted maximal effect
In short: as §1

[7] = Quantitative highthroughput screen to assess conditional lethalithy of SEM cells grown in RPMI1640 with unreated serum (RPMI+s) (AID 1963883); details: SEM B-ALL cells, CellTiter-Glo viability, 48 h; series mostly up to 45.8 µM; further: nearly all actives have a fitted effect of over 35% in size; further: potency means the concentration at half of the fitted maximal effect
In short: as §1

[8] = Cellular viability qHTS for adrenocortical cancer (ACC) cell line NCI-H295R (AID 1963990); details: CellTiter-Glo ATP luminescence, 48 h; series mostly up to 46.1 µM; further: nearly all actives have a fitted effect of over 60% in size
In short: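 CellTiter-Glo ATP luminescence, read 48 h after compound addition, measured viability of NCI-H295R adrenocortical cells grown serum-free with ITS. Final concentrations spanned up to 46 uM. Data normalized to DMSO and doxorubicin, fitted for IC50 and maximal response.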

[9] = Quantitative highthroughput screen to assess conditional lethalithy of SEM cells grown in RPMI1640 with dialyzed fetal bovine serum (RPMI+ds) (AID 1963884); details: SEM B-ALL cells, RPMI+dialyzed FBS, CellTiter-Glo viability, 48 h; series mostly up to 45.8 µM; further: nearly all actives have a fitted effect of over 35% in size; further: potency means the concentration at half of the fitted maximal effect
In short: as §1

[10] = Cellular viability qHTS for adrenocortical cancer (ACC) cell line SW-13 (AID 1963989); details: SW-13 ACC cells viability, CellTiter-Glo, 48 h; activity (max response): hits give low values;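 further: cells grown in serum-free medium with ITS supplement; nearly all actives have a fitted effect of over 65% in size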
In short: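 Viability was read as CellTiter-Glo luminescence after 48 h compound treatment (up to 46 uM final) of SW-13 cells grown serum-free; titration curves were fit with a four-parameter logistic model to give IC50 and efficacy.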

[11] = Quantitative highthroughput screen to assess conditional lethalithy of P12 Ichikawa cells grown in Human Plasma-Like Medium with dialyzed fetal bovine serum (HPLM+ds) (AID 1963879); details: ATP luminescence, 48 h; Potency: viability; series mostly up to 45.8 µM; further: nearly all actives have a fitted effect of over 35% in size
In short: as §1

SMILES | Potency [1] | Potency [2] | Potency [3] | Potency [4] | Potency [5] | Potency [6] | Potency [7] | Potency [8] | Potency [9] | activity (max response) [10] | Potency [11]
CC1=C(CC(=O)O)c2cc(F)ccc2C1=Cc1ccc(S(C)=O)cc1 (stereo not drawn) | inactive | inactive | inactive | inactive | inactive | inactive | inactive | inactive | – | – | –
COc1cc(C=CC(=O)O)ccc1O | inactive | inactive | inactive | inactive | inactive | inactive | inactive | – | – | – | –
CCC(C=C[C@@H]1OC(=O)C=C[C@H]1C)=C[C@H](C)CC=CC(C)=C[C@@H](C)C(=O)[C@@H](C)[C@H](O)[C@@H](C)CC(C)=CC(=O)O | 110 nM (active) | 87.7 nM (active) | 78.2 nM (active) | 87.7 nM (active) | 87.7 nM (active) | 34.9 nM (active) | 15.6 nM (active) | – | 22 nM (active) | – | –
Cn1cc(-c2ccc3nnc(Sc4ccc5ncccc5c4)n3n2)cn1 | inactive | inactive | inactive | – | inactive | inactive | inactive | inactive | inactive | -4.92% | –
COC(=O)N[C@H](C(=O)N1CCC[C@@H]1c1ncc(-c2ccc(-c3ccc(-c4cnc([C@@H]5CCCN5C(=O)[C@@H](NC(=O)OC)C(C)C)[nH]4)cc3)cc2)[nH]1)C(C)C | inactive | inactive | inactive | inactive | inactive | inactive | – | – | – | – | –
CC[C@]1(O)C[C@@H]2CN(CCc3c([nH]c4ccccc34)[C@@](C(=O)OC)(c3cc4c(cc3OC)N(C=O)[C@@H]3C45CCN4CC=C[C@](CC)([C@H]45)[C@@H](OC(C)=O)[C@]3(O)C(=O)OC)C2)C1 (stereo partly drawn) | inactive | inactive | inactive | inactive | inactive | – | – | – | – | – | –
NC(=O)c1ncn([C@@H]2O[C@H](CO)[C@@H](O)[C@@H]2O)c1N | inactive | inactive | inactive | inactive | inactive | 18700 nM (active) | – | – | – | – | –
COc1ccccc1N1CCN(CCN(C(=O)C2CCCCC2)c2ccccn2)CC1 | inactive | inactive | inactive | inactive | inactive | inactive | inactive | inactive | inactive | – | –
N=C1SC(=Cc2ccc(-c3ccc4c(c3)C(=O)NC4=O)o2)C(=O)N1c1ccc(Br)cc1 | inactive | inactive | inactive | – | inactive | – | 13200 nM (active) | – | – | – | –
CC1=NN(c2ccccc2)C(=O)C1 | inactive | inactive | inactive | inactive | inactive | inactive | inactive | inactive | inactive | 8.8% and -4.32% | –
COc1cc(C=CC(=O)CC(=O)C=Cc2ccc(O)c(OC)c2)ccc1O | 38200 nM (active) | 42900 nM (active) | 24100 nM (active) | 34000 nM (active) | 34000 nM (active) | 19100 nM (active) | 17100 nM (active) | – | – | – | –
Clc1cccc(-n2nnnc2NCc2ccccc2Oc2ccccn2)c1Cl | inactive | inactive | inactive | – | – | inactive | inactive | inactive | – | – | inactive
CCOC(=O)[C@H](CCc1ccccc1)N[C@@H](C)C(=O)N1CCCC1C(=O)O (stereo partly drawn) | inactive | inactive | inactive | inactive | inactive | inactive | inactive | – | inactive | – | –
Cc1csc(NC(=O)c2sc3nc4c(c(C(F)(F)F)c3c2N)CCC4)n1 | inactive | inactive | inactive | – | inactive | inactive | inactive | inactive | inactive | -2.72% | –
C[C@H]1C[C@H]2[C@@H]3CCC4=CC(=O)C=C[C@]4(C)[C@@H]3C(=O)C[C@]2(C)[C@@]1(O)C(=O)CO | inactive | inactive | inactive | inactive | inactive | – | 20900 nM (active) | – | 23500 nM (active) | – | –
C[C@H](CCC(=O)O)[C@H]1CC[C@H]2[C@H]3[C@@H](CC[C@]12C)[C@@]1(C)CC[C@@H](O)C[C@H]1C[C@@H]3O | inactive | inactive | inactive | inactive | inactive | inactive | inactive | – | – | – | –
Cc1ccc(/C=N/NC(=O)c2ccccc2Oc2ccccc2)o1 | inactive | inactive | inactive | – | – | inactive | inactive | inactive | – | -16.3% | inactive
CC(Cc1ccc(O)c(O)c1)(NN)C(=O)O (stereo not drawn) | inactive | inactive | inactive | – | – | inactive | – | inactive | – | 0.463% | inactive
C=CC1=C(C(=O)O)N2C(=O)[C@@H](NC(=O)C(=NO)c3csc(N)n3)[C@H]2SC1 | inactive | inactive | inactive | inactive | inactive | inactive | inactive | – | inactive | – | –
CC=C1NC(=O)[C@H]2CSSCCC=C[C@H](CC(=O)N[C@H](C(C)C)C(=O)N2)OC(=O)[C@H](C(C)C)NC1=O | 41.8 nM (active) | 52.6 nM (active) | 37.2 nM (active) | 37.2 nM (active) | – | 37.2 nM (active) | 29.6 nM (active) | – | 37.2 nM (active) | – | –
